Results from PubChem BioAssay (NCATS).
Inconclusive results are not listed. Entries that show only a call come without a potency. Activity calls are given as the source filed them. Calls follow the shape of the dose curve; as a rule, active = well fitted cell-killing curve with a large enough effect; inconclusive = small, poorly fitted or top-dose-only effect; inactive = flat fitted curve, though single readings scatter.

Test: Cell Viability - LYMP2-025 (AID 976);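 also: cells exposed to compound for 24 h at 37 °C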
Conditions: LYMP2-025 lymphoblastoid cell viability; series mostly up to 92.2 µM
Method in brief: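 Luminescent ATP readout after 24 hr treatment of a human lymphoblastoid line (LYMP2-025, 2500 cells/well, 37 C). Reagent developed 30 min at room temperature; AC50 fitted with the Hill equation.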

Structure (SMILES) | Potency
Nc1cccc(C(F)(F)F)c1 | inactive
O=Cc1ccc(C(=O)O)cc1 | inactive
NC(=O)/N=N/C(N)=O | inactive
CC(=O)c1cccc([N+](=O)[O-])c1 | inactive
CNC(=O)c1ccccc1 | inactive
O=[N+]([O-])c1cccc(C(F)(F)F)c1 | inactive
CCC(C)(C)OC | inactive
NC(N)=S | inactive

Test: Cell Viability - LYMP2-002 (AID 977);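 also: compound exposure lasted 24 h at 37 °C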
Conditions: LYMP2-002 lymphoblastoid cell viability, qHTS; series mostly up to 92.2 µM
Method in brief: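 In this qHTS viability screen, 2500 human lymphoblastoid cells per well receive compound for 24 hr at 37 C, and luciferase-based ATP luminescence gives the viability signal. Tetraoctylammonium bromide serves as positive control.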

Structure (SMILES) | Potency
CC=O | inactive
Cc1ccc(CO)cc1 | inactive
Cc1cc([N+](=O)[O-])ccc1N | inactive
Clc1cc(Cl)cc(Cl)c1 | inactive
Nc1nc2ccccc2[nH]1 | inactive
NC(=O)c1ccccc1[N+](=O)[O-] | inactive
COc1ccc(N)c(C)c1 | inactive
Oc1cccc(Nc2ccccc2)c1 | inactive
O=C(O)c1cccc(Cl)c1Cl | inactive
O=C(O)CNC(=O)c1ccc(CO)o1 | inactive
Nc1cccc2c(=O)[nH][nH]c(=O)c12 | inactive
CCOc1cccc(N)c1 | inactive
CCC(C)(C)C(=O)O | inactive
ICCc1ccccc1 | inactive
COc1ccc(OC)cc1 | inactive
FC(F)(F)c1cccc(Cl)c1 | inactive
CCNS(=O)(=O)c1ccc(C)cc1 | inactive
CCOc1ccccc1N | inactive
C=CC(=O)NC(C)C | inactive
Cc1ccc2cccnc2c1 | inactive

Structure (SMILES) | Potency
CCCCCCO | inactive
CC(=O)Nc1ccccc1C | inactive
CC(C)(c1cc(Br)c(OCC(Br)CBr)c(Br)c1)c1cc(Br)c(OCC(Br)CBr)c(Br)c1 (stereo not drawn) | inactive
COc1ccc(N=[N+]([O-])c2ccc(OC)cc2)cc1 | inactive
CNc1ccccc1 | inactive
Oc1c(Cl)ccc(Cl)c1Cl | inactive
CN(C)CCCNCCCN | inactive
ClC/C=C/CCl | inactive
O=C(Cl)c1cccc([N+](=O)[O-])c1 | inactive
CC(=C/C=C/C(C)=C/C=C/C=C(C)/C=C/C=C(C)/C=C/C(=O)O)/C=C/C(=O)O | inactive
Cc1cccc(C(=O)O)c1 | inactive
Cc1ccc2ncccc2c1 | inactive
Nc1cccc(C(F)(F)F)c1 | inactive
O=Cc1ccc(C(=O)O)cc1 | inactive
NC(=O)/N=N/C(N)=O | inactive
CC(=O)c1cccc([N+](=O)[O-])c1 | inactive
CNC(=O)c1ccccc1 | inactive
O=[N+]([O-])c1cccc(C(F)(F)F)c1 | inactive
CCC(C)(C)OC | inactive
NC(N)=S | inactive
